ChEMBL document CHEMBL1961873, “Compounds: GSK PKIS; Assays: Nanosyn kinase panel” (2012)

The molecules below were run against Serine/threonine-protein kinase pim-2 (Homo sapiens) (UniProt Q9P1W9). Details: at 1 µM.
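Note: each value is a mean of the inhibition measurements against the kinase.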

Serine/threonine-protein kinase pim-2 (Homo sapiens), sequence (Q9P1W9 whole entry, looked up): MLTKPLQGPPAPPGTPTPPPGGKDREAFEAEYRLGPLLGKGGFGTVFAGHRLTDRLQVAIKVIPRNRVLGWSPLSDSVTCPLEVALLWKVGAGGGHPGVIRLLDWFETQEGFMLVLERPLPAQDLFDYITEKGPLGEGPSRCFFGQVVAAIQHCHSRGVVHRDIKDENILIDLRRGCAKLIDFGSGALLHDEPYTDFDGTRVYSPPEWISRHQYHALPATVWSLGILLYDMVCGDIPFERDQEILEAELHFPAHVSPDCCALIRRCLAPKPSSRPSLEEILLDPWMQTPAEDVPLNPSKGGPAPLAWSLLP

Compound	inhibition [%]
NC(=O)c1cc(-c2ccncc2)cc(-c2ccccc2)c1N	0.75
COc1cc2ncn(-c3cc(OCc4cccs4)c(C(N)=O)s3)c2cc1OC	-1.58
COc1ccc(C2=C(N3CCc4ccccc43)C(=O)NC2=O)cc1	0.67
NS(=O)(=O)c1ccc(N/N=C2\C(=O)Nc3ccc(C(=O)NCCCn4ccnc4)cc32)cc1	7.42
O=C(Nc1n[nH]c2nc(-c3ccc(O)cc3)c(Br)cc12)C1CC1	75.2
Clc1ccc(CNc2nccc(-c3cnn4ncccc34)n2)cc1	2.14
CS(=O)(=O)CCNCc1ccc(-c2ccc3ncnc(Nc4ccc(OCc5ccccc5)c(Br)c4)c3c2)o1	-3.1
c1ccc(Oc2ccc(Nc3ncc(-c4ccccc4)o3)cc2)cc1	0.53
Cc1ccc(NC(=O)c2ccoc2)cc1-c1ccc(C(=O)NCC2CC2)cc1	0.6
C/C(Nc1ccc(S(N)(=O)=O)cc1)=C1/C(=O)Nc2ccccc21	0.33
Fc1ccc(-c2c(-c3ccncc3)nc3n2CCS3)cc1	-3.85
O=C(Nc1ccc(Oc2ccc3[nH]c(NC(=O)c4ccccc4)nc3c2)cc1)Nc1cc(C(F)(F)F)ccc1F	-0.13
O=C1NC(=O)C(c2cccc(Cl)c2)=C1Nc1ccc(Cl)c(C(=O)O)c1	-0.53
NS(=O)(=O)c1ccc(Nc2cc(-c3ccc(O)c(F)c3)n[nH]2)cc1	0.39
COC(=O)Nc1nc2ccc(Sc3ccc(NC(=O)Nc4cc(C(F)(F)F)ccc4F)cc3)cc2[nH]1	-0.09
Cc1nnc(-c2ccc(C)c(-c3ccc(C(=O)NCc4ccc(Cl)cc4)cc3)c2)o1	-2.67
